Data on 40 molecules can be found in PubChem BioAssay (NCI).

Each structure is given as a SMILES string. This is part of a sample that, as a whole, favours compounds with a hit. Of some 83,000 tested, about 20% had one in any assay.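 Note: values are percent growth. 100 is the growth of untreated cells, values between 100 and 0 indicate rising inhibition; between -100 and 0 indicates cell death.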 A number with no mark means an inactive call. Active and inactive are the calls of the source. How the source made its calls: active means growth percent below 10; inactive means the rest.

In the first assay the test system is SK-MEL-28 melanoma. Description: NCI-60 one-dose screen, 48 h (100 = growth as untreated, 0 = no growth, -100 = all killed). The following applies: 10 µM unless noted.
Consider `C/C(CC1(O)C(=O)Nc2ccccc21)=N\O` (configuration not stated), for which the growth was 108%. Same read-out and setting: with `Cc1ccc2c(n1)C(=O)C(Cl)=C(Nc1ccccc1C(=O)OC(C)(C)C)C2=O` the figure was 34.6%. With `COc1ccc(/C=N\NC(=O)c2cnn(CC(O)c3ccccc3)c2N)cc1OCc1ccc(Cl)cc1` (configuration not stated), the growth is 71.4%. The same measure, in the same setting: for `NC(N)=NS(=O)(=O)c1ccc(N=Nc2c(N)nn(-c3ccc([N+](=O)[O-])cc3[N+](=O)[O-])c2N)cc1` the value was 109%; for `COc1ccccc1Cn1cc(C#N)c(N)c1C(=O)c1ccc(Br)cc1`, 100%; for `CC(=C(c1ccc(OCCN2CCCC2)cc1)c1ccc(OCCN2CCCC2)cc1)c1ccc(Cl)cc1`, -82.5% (active). For `CCN(CC)CCOc1ccc(C(=C(C)Cc2ccc(OC)cc2)c2ccc(OCCN(CC)CC)cc2)cc1`, the growth is -82% (active). On the same count and under the same terms, with `Fc1ccc(-c2cn3c(-c4c[nH]c5ccc(Br)cc45)csc3n2)cc1` the figure was 87.8%. On to `CC1=C(C)C(=O)C(Nc2cccc(C(=O)OC(C)(C)C)c2)=CC1=O`, for which the growth was 96.5%. Regarding `CSc1ccc(/C(=N/N=C(N)N)c2ccc(Cl)cc2)cc1`, the growth is 48.8%. As to `O=C(/C=C/Nc1ccc(S(=O)(=O)Nc2ncccn2)cc1)c1ccc(N=Cc2c(O)[nH]c3ccccc23)cc1`, the growth is 118%. Take `N#Cc1c(-c2cccs2)cc(-c2cnccn2)nc1SCC(=O)N/N=C/c1cccs1`: the growth was 27.5%. For `O=S(=O)(NCCCNc1nccc(-c2[nH]c(-c3ccccc3)nc2-c2ccc(F)c(O)c2)n1)c1ccccc1`, the growth was 33.8%.

As for `CC1(C)CC[C@]2(C(=O)NCCCCCCN(CCCN)CCCN)CC[C@]3(C)C(=CC[C@@H]4[C@@]5(C)CC[C@H](O)C(C)(C)[C@@H]5CC[C@]43C)[C@@H]2C1`, the growth was 107%.

Consider `CCOC(=O)c1c(NCC(=O)Nc2cccc([N+](=O)[O-])c2)sc(C(C)=O)c1C`, for which the growth is 2.62% (active). For `O=c1oc2ccc(-c3ccc(F)cc3F)cc2c(=O)n1-c1ccc(Br)cc1F`, the growth is 77.3%. As to `Cc1ccc2c(n1)C(=O)C(Cl)=C(Nc1cccc(C(=O)OC(C)(C)C)c1)C2=O`, the growth is 103%. Regarding `C/C(=C(\c1ccc(O)cc1)c1ccc(OCCN2CCCCCC2)cc1)c1ccc(Cl)cc1`, the growth is -84.1% (active). On to `CC1=C(C)C(=O)C(Nc2cccc(C(F)(F)F)c2)=C(Br)C1=O`, for which the growth was 105%. For `CC(C)C(/C=C/c1[nH]ncc1-c1cc(Cl)ccc1O)N1CCOCC1` (configuration not stated), the growth is 98.9%. Turning to `Fc1cccc(Cl)c1/C=N/Nc1nc(N/N=C/c2c(F)cccc2Cl)nc(N2CCCCC2)n1`, the growth was 44.9%.

On to `COc1ccc(C2C(C#N)=C(/N=C/c3ccc(Cl)cc3)Oc3c2sc2c(C)cccc32)cc1` (configuration not stated), for which the growth is 61.8%. On to `O=C(CCCCCCNC(=O)C(O)(O)C(F)(F)F)Nc1ccc(Cl)cc1`, for which the growth was 27%. With `O=C1C(SCc2ccccc2)=C(Cl)CN1c1ccc(Cl)cc1`, the growth is 88.1%. The same measure, in the same setting: with `Cc1ccc(-c2nc(SCC(=O)c3ccccc3)nc(Nc3ccc(S(N)(=O)=O)cc3)c2C#N)cc1` the figure was 81.1%; with `O=C1C(N2CCN(c3ccccc3)CC2)=C(Cl)C(=O)c2ncccc21`, 83%. As to `C#Cc1nc(C(=O)NCCCCCCC(=O)NO)cs1`, the growth was -53.1% (active). On the same count and under the same terms, for `C[C@H](Nc1ncnc2ccc(-c3cnc(Cl)c(NS(C)(=O)=O)c3)cc12)c1ccccc1` the value was -18.2% (active); for `Cc1ccc(/C=N/Nc2nc(Nc3ccccc3)nc(Nc3ccc(S(N)(=O)=O)cc3)n2)cc1`, 75.7%; for `Cc1ccc(S(=O)(=O)NCCCNc2nc(Nc3ccc(N4CCN(C)CC4)cc3)nc3ccsc23)cc1`, -84.5% (active). For the molecule `CC(C)=CCC[C@](C)(O)[C@H]1CC[C@]2(C)[C@@H]1CC[C@@H]1[C@@]3(C)CC[C@H](N)C(C)(C)[C@@H]3CC[C@]12C`, the growth is 108%. As to `NNc1nnc2nc(Nc3ccccc3)nc(Nc3ccc(S(N)(=O)=O)cc3)n12`, the growth was 106%.

A further assay has as its system SK-MEL-2 melanoma. The assay is described as above. The following applies: 10 µM unless noted.
For `COCCOc1ccc2ncc(C#Cc3cncc(C(=O)Nc4ccc(CN5CCN(C)CC5)c(C(F)(F)F)c4)c3)n2n1`, the growth is -82.7% (active). As for `CCOC(=O)c1c(N)c(C#N)cn1Cc1ccc(Cl)cc1Cl`, the growth was 94.2%. For `Cc1ccc(Nc2nc(SC(C)C)nc(-c3ccccc3)c2C#N)cc1`, the growth was 112%. The same measure, in the same setting: for `O=C(CSc1nc2ccccc2c(=O)n1-c1ccc(Cl)c(Cl)c1)Nc1ccc(S(=O)(=O)Nc2ccc(Cl)nn2)cc1` the value was 103%; for `N#Cc1cnc2ccc(-c3cnc4n[nH]nc4c3)cc2c1N1CCc2cc(F)c(Cl)cc21`, -22.6% (active); for `CNC(=O)Nc1ccc(Nc2cc(-c3ccc(-n4cccn4)cc3)[nH]n2)c(C)c1`, 122%. Regarding `CN1CCN(Cc2ccc(NC(=O)c3cncc(C#Cc4cnc5ccc(N)nn45)c3)cc2C(F)(F)F)CC1`, the growth was -27.9% (active). Take `Cc1cc(=O)oc2cc(OCCCOc3ccc(/C=C/C(=O)Nc4ccc(Br)cc4)cc3)ccc12`: the growth was 91.1%. With `C/C(CC1(O)C(=O)Nc2ccccc21)=N\O` (configuration not stated), the growth was 102%. For the molecule `Cc1ccc2c(n1)C(=O)C(Cl)=C(Nc1ccccc1C(=O)OC(C)(C)C)C2=O`, the growth is 93.6%.

For the molecule `COc1ccc(/C=N\NC(=O)c2cnn(CC(O)c3ccccc3)c2N)cc1OCc1ccc(Cl)cc1` (configuration not stated), the growth was 92.9%. As for `NC(N)=NS(=O)(=O)c1ccc(N=Nc2c(N)nn(-c3ccc([N+](=O)[O-])cc3[N+](=O)[O-])c2N)cc1`, the growth is 106%. `COc1ccccc1Cn1cc(C#N)c(N)c1C(=O)c1ccc(Br)cc1`: the growth was 98.6%. `CC(=C(c1ccc(OCCN2CCCC2)cc1)c1ccc(OCCN2CCCC2)cc1)c1ccc(Cl)cc1`: the growth was -2.54% (active). The same measure, in the same setting: for `CCN(CC)CCOc1ccc(C(=C(C)Cc2ccc(OC)cc2)c2ccc(OCCN(CC)CC)cc2)cc1` the value was 116%; for `Fc1ccc(-c2cn3c(-c4c[nH]c5ccc(Br)cc45)csc3n2)cc1`, 90.5%; for `CC1=C(C)C(=O)C(Nc2cccc(C(=O)OC(C)(C)C)c2)=CC1=O`, 82.4%.

Regarding `CSc1ccc(/C(=N/N=C(N)N)c2ccc(Cl)cc2)cc1`, the growth was -7.8% (active). For `O=C(/C=C/Nc1ccc(S(=O)(=O)Nc2ncccn2)cc1)c1ccc(N=Cc2c(O)[nH]c3ccccc23)cc1`, the growth was 118%. Still for that read-out and setting: for `N#Cc1c(-c2cccs2)cc(-c2cnccn2)nc1SCC(=O)N/N=C/c1cccs1` the value was 78.5%. The same measure, in the same setting: with `O=S(=O)(NCCCNc1nccc(-c2[nH]c(-c3ccccc3)nc2-c2ccc(F)c(O)c2)n1)c1ccccc1` the figure was 31.6%.

On to `CC1(C)CC[C@]2(C(=O)NCCCCCCN(CCCN)CCCN)CC[C@]3(C)C(=CC[C@@H]4[C@@]5(C)CC[C@H](O)C(C)(C)[C@@H]5CC[C@]43C)[C@@H]2C1`, for which the growth is 113%. Regarding `CCOC(=O)c1c(NCC(=O)Nc2cccc([N+](=O)[O-])c2)sc(C(C)=O)c1C`, the growth is -15% (active). Consider `O=c1oc2ccc(-c3ccc(F)cc3F)cc2c(=O)n1-c1ccc(Br)cc1F`, for which the growth is 41%. On to `Cc1ccc2c(n1)C(=O)C(Cl)=C(Nc1cccc(C(=O)OC(C)(C)C)c1)C2=O`, for which the growth was 115%.

For `C/C(=C(\c1ccc(O)cc1)c1ccc(OCCN2CCCCCC2)cc1)c1ccc(Cl)cc1`, the growth is -92.3% (active). In the case of `CC1=C(C)C(=O)C(Nc2cccc(C(F)(F)F)c2)=C(Br)C1=O`, the growth was 104%. As for `CC(C)C(/C=C/c1[nH]ncc1-c1cc(Cl)ccc1O)N1CCOCC1` (configuration not stated), the growth is 91.3%. For `Fc1cccc(Cl)c1/C=N/Nc1nc(N/N=C/c2c(F)cccc2Cl)nc(N2CCCCC2)n1`, the growth is -25.8% (active). Take `COc1ccc(C2C(C#N)=C(/N=C/c3ccc(Cl)cc3)Oc3c2sc2c(C)cccc32)cc1` (configuration not stated): the growth is -12.9% (active). Take `O=C(CCCCCCNC(=O)C(O)(O)C(F)(F)F)Nc1ccc(Cl)cc1`: the growth was -13.7% (active). With `O=C1C(SCc2ccccc2)=C(Cl)CN1c1ccc(Cl)cc1`, the growth is 79.9%.

Consider `Cc1ccc(-c2nc(SCC(=O)c3ccccc3)nc(Nc3ccc(S(N)(=O)=O)cc3)c2C#N)cc1`, for which the growth is 95.7%. As to `O=C1C(N2CCN(c3ccccc3)CC2)=C(Cl)C(=O)c2ncccc21`, the growth was 97.1%.

Turning to `C#Cc1nc(C(=O)NCCCCCCC(=O)NO)cs1`, the growth was 8.08% (active). Regarding `C[C@H](Nc1ncnc2ccc(-c3cnc(Cl)c(NS(C)(=O)=O)c3)cc12)c1ccccc1`, the growth was -84.9% (active). As for `Cc1ccc(/C=N/Nc2nc(Nc3ccccc3)nc(Nc3ccc(S(N)(=O)=O)cc3)n2)cc1`, the growth was 77.8%. For the molecule `Cc1ccc(S(=O)(=O)NCCCNc2nc(Nc3ccc(N4CCN(C)CC4)cc3)nc3ccsc23)cc1`, the growth was 92.9%. As for `CC(C)=CCC[C@](C)(O)[C@H]1CC[C@]2(C)[C@@H]1CC[C@@H]1[C@@]3(C)CC[C@H](N)C(C)(C)[C@@H]3CC[C@]12C`, the growth is 109%. On to `NNc1nnc2nc(Nc3ccccc3)nc(Nc3ccc(S(N)(=O)=O)cc3)n12`, for which the growth is 111%.
